Measurements published in PubChem BioAssay (NCI).
Compounds without any hit were thinned out: in the full panel of roughly 83,000, 20% have a hit.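 A percent growth of 40 corresponds to 60% growth inhibition; 0 means no net growth; -100 means all cells died. Active threshold: below 10.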 Values without a mark were called inactive. Active and inactive are the calls of the source.

System: HOP-92 NSCLC
Assay: NCI-60 one-dose screen, 48 h (100 = growth as untreated, 0 = no growth, -100 = all killed)
Conditions: 10 µM unless noted

Structure (SMILES)	growth
COc1ccc(S(=O)(=O)N2CCN(c3cc4c(cc3F)c(=O)c(C(=O)O)cn4C3CC3)CC2)c(OC)c1	90.2%
CCC(C)NCC(=O)O (stereo not given)	109%
O=C(O)Cc1ccc2c(c1)Cc1cccnc1O2	112%
COc1cc(Cn2c(SCC(=O)Nc3ccc(Cl)cc3)nc3ccccc3c2=O)cc(OC)c1OC	-20.8% (active)
CC(C)(C)OC(=O)N[C@@H](Cc1ccccc1)C(=O)N(Cc1ccccc1)C1(C(=O)NCc2ccccc2)CCN(Cc2ccccc2)CC1	-8.51% (active)
COC(=O)C(CC(=O)c1ccc(-c2ccccc2)cc1)c1ccccc1 (stereo not given)	68.3%
C=C1C(=O)O[C@H]2[C@H]1CC/C(Cn1cc(-c3ccccc3C(F)(F)F)nn1)=C\CC[C@@]1(C)O[C@@H]21	-70.4% (active)
O=C(O)C(=Cc1c2ccccc2cc2ccccc12)C(=O)O	105%
CN(C)c1nc(N)c(N=O)c(N)n1	102%
CCCCCCC[C@@H](O)CC(=O)N[C@H](CCCCN)C(=O)N[C@H](Cc1c[nH]c2ccccc12)C(=O)NC(CCCCN)C(=O)N[C@H](CC(C)C)C(=O)N[C@H](Cc1ccccc1)C(=O)N[C@H](CCCCN)C(=O)N[C@H](CCCCN)C(=O)N[C@H](CC(C)C)C(=O)N1CCCC1C(=O)N[C@H](CCCCN)C(=O)N[C@H](Cc1ccccc1)C(=O)N[C@H](CC(C)C)C(=O)N[C@H](Cc1c[nH]cn1)C(=O)N[C@H](CC(C)C)C(=O)N[C@H](C)C(=O)N[C@H](CCCCN)C(=O)N[C@H](CCCCN)C(=O)N[C@H](Cc1ccccc1)C(=O)O (stereo not given in full)	-54.4% (active)
